The panel holds about 83,000 compounds, 20% with a hit somewhere; the sample as a whole holds those more often.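 In brief: 96-well plates, 48 h treatment, single concentration, percent growth endpoint.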 Values without a mark were called inactive. The source made the active and inactive calls. The calls were made as follows: active = growth percent below 10; inactive = the rest.

Consider eight compounds from PubChem BioAssay (NCI).

Some test systems named below: SR leukemia; RPMI-8226 leukemia; OVCAR-8 ovarian; OVCAR-5 ovarian; OVCAR-4 ovarian; SK-OV-3 ovarian; IGROV1 ovarian; OVCAR-3 ovarian; HS 578T breast; NCI/ADR-RES ovarian; T-47D breast; BT-549 breast; MDA-MB-435 melanoma; SW-620 colon; HCT-116 colon; HCC-2998 colon; KM12 colon; MDA-MB-468 breast; MCF7 breast.
Test in all cases: NCI-60 one-dose screen, 48 h (100 = growth as untreated, 0 = no growth, -100 = all killed)
Common to all, as to conditions: 10 µM unless noted

With `CC12CC[C@@H]3[C@]4(C)COC(c5cn[nH]c5-c5ccc(Cl)cc5)O[C@@H]4CC[C@@]3(C)[C@@H]1CC(C1=CCOC1=O)O2` (some centres undefined), the growth in the experiment on SR leukemia is 16.5%; with RPMI-8226 leukemia, 12%; with OVCAR-8 ovarian, 55.5%; in the experiment on OVCAR-5 ovarian, 62.3%; with OVCAR-4 ovarian, 39.5%; with SK-OV-3 ovarian it was 55%. In addition, the growth in the experiment on IGROV1 ovarian was 51%; in the experiment with OVCAR-3 ovarian it was 42.6%; with HS 578T breast, 51%; in the experiment on NCI/ADR-RES ovarian it was 42.5%; with T-47D breast, 6.42% (active); in the experiment with BT-549 breast, 5.38% (active). Also, the growth in the experiment on MDA-MB-435 melanoma was 47.7%; in the experiment with SW-620 colon, 49.4%; in the experiment with HCT-116 colon, 25.1%; in the experiment with HCC-2998 colon, 58%; with KM12 colon, 31.9%; in the experiment on MDA-MB-468 breast it was 0.753% (active).
For `Cn1cc(-c2cc(N)n3nc(-c4c[nH]c5ccccc45)cc3n2)c2cccnc21`, the growth in the experiment on SR leukemia was -32.9% (active); in the experiment on RPMI-8226 leukemia, -28.5% (active); with OVCAR-8 ovarian it was 27.5%; with OVCAR-5 ovarian, 30.2%; in the experiment with OVCAR-4 ovarian it was 28.4%; in the experiment on SK-OV-3 ovarian, 89.9%. For the same compound, the growth is 28.1% with IGROV1 ovarian; 12.6% with OVCAR-3 ovarian; 82.7% in the experiment with HS 578T breast; 27.7% with NCI/ADR-RES ovarian; 22.2% in the experiment on T-47D breast; 71.8% in the experiment on BT-549 breast. In addition, the growth with MDA-MB-435 melanoma is 5.57% (active); in the experiment with SW-620 colon it was -53.7% (active); with HCT-116 colon, -77.1% (active); in the experiment on HCC-2998 colon, -31.6% (active); in the experiment on KM12 colon, 1.87% (active); in the experiment on MDA-MB-468 breast, -54.3% (active).
With `O=C(C1=CNC(=S)NC1c1ccc(O)cc1)c1cc2ccccc2oc1=O` (centres undefined), the growth in the experiment on SR leukemia is 75.5%; in the experiment with RPMI-8226 leukemia, 88.7%; with OVCAR-8 ovarian it was 100%; with OVCAR-5 ovarian, 109%; in the experiment with OVCAR-4 ovarian it was 96.1%; in the experiment with SK-OV-3 ovarian it was 93.2%. The growth in the experiment on IGROV1 ovarian was 108%; in the experiment with OVCAR-3 ovarian it was 101%; in the experiment on HS 578T breast, 97.8%; in the experiment with NCI/ADR-RES ovarian it was 106%; with T-47D breast, 112%; in the experiment on BT-549 breast, 83.7%. The growth in the experiment on MDA-MB-435 melanoma was 105%; in the experiment on SW-620 colon it was 104%; in the experiment on HCT-116 colon, 101%; in the experiment with HCC-2998 colon it was 102%; in the experiment on KM12 colon it was 95.8%; with MDA-MB-468 breast it was 99.5%.
Consider `CCCCSc1nc(Nc2ccc(C(C)=O)cc2)c(C#N)c(-c2ccc(OC)cc2)n1`, for which the growth with SR leukemia was 70.9%; with RPMI-8226 leukemia it was 91%; with OVCAR-8 ovarian, 27.5%; in the experiment on OVCAR-5 ovarian, 57.9%; with OVCAR-4 ovarian, -45.4% (active); in the experiment on SK-OV-3 ovarian, 106%. Also, the growth in the experiment on IGROV1 ovarian is 38.5%; in the experiment on OVCAR-3 ovarian, 20.8%; in the experiment on HS 578T breast, 66.1%; in the experiment on NCI/ADR-RES ovarian, 58.1%; with T-47D breast it was 64.3%; in the experiment on BT-549 breast, 75.3%. For the same compound, the growth in the experiment on SW-620 colon is 63.2%; with MCF7 breast, 65.4%; with HCT-116 colon it was 32.5%; in the experiment with HCC-2998 colon it was 98.4%; in the experiment on KM12 colon, 95.3%; with MDA-MB-468 breast it was 67.5%.
Regarding `CC(=O)c1c(N)c(C#N)cn1-c1ccc(Cl)cc1Cl`, the growth was 90.8% in the experiment with SR leukemia; 105% in the experiment with RPMI-8226 leukemia; 98.2% with OVCAR-8 ovarian; 100% in the experiment on OVCAR-5 ovarian; 106% with OVCAR-4 ovarian; 89.1% in the experiment on SK-OV-3 ovarian. Besides, the growth was 96.5% in the experiment with IGROV1 ovarian; 120% in the experiment on OVCAR-3 ovarian; 110% with HS 578T breast; 108% in the experiment on NCI/ADR-RES ovarian; 95.1% with T-47D breast; 104% in the experiment on BT-549 breast. Besides, the growth with SW-620 colon was 102%; in the experiment with MCF7 breast, 100%; in the experiment with HCT-116 colon, 99.1%; in the experiment on HCC-2998 colon, 114%; in the experiment on KM12 colon, 95.8%; in the experiment on MDA-MB-468 breast it was 97.1%.
Consider `CCOC(=O)c1ccc(Nc2nc(NN)nc(-c3ccc(OC)cc3)c2C#N)cc1`, for which the growth in the experiment on SR leukemia was 97.2%; with RPMI-8226 leukemia, 92%; in the experiment with OVCAR-8 ovarian, 116%; with OVCAR-5 ovarian, 104%; in the experiment with OVCAR-4 ovarian, 104%; in the experiment on SK-OV-3 ovarian, 119%. Besides, the growth was 108% with IGROV1 ovarian; 107% in the experiment on OVCAR-3 ovarian; 104% in the experiment with HS 578T breast; 113% with NCI/ADR-RES ovarian; 84.9% in the experiment on T-47D breast; 116% in the experiment on BT-549 breast. The growth is 62.6% in the experiment with MDA-MB-435 melanoma; 104% in the experiment on SW-620 colon; 101% in the experiment on HCT-116 colon; 81% with HCC-2998 colon; 93.9% with KM12 colon; 119% with MDA-MB-468 breast.
For `COc1c(F)ccc(C(=O)Nc2ccc3nc(NC(=O)C4CCCN(S(=O)(=O)c5ccc(Cl)cc5)C4)sc3c2)c1F` (centres undefined), the growth was 44.8% in the experiment with SR leukemia; 53.8% with RPMI-8226 leukemia; 97.2% in the experiment on OVCAR-8 ovarian; 97% in the experiment with OVCAR-5 ovarian; 86.2% with OVCAR-4 ovarian; 97.2% with SK-OV-3 ovarian. Besides, the growth was 72.9% in the experiment with IGROV1 ovarian; 92% with OVCAR-3 ovarian; 60.2% in the experiment with HS 578T breast; 74% with NCI/ADR-RES ovarian; 52.6% with T-47D breast; 62.4% in the experiment on BT-549 breast. The growth in the experiment with MDA-MB-435 melanoma was 101%; in the experiment with SW-620 colon, 97.2%; with HCT-116 colon it was 65.3%; with HCC-2998 colon it was 103%; in the experiment on KM12 colon it was 78.7%; in the experiment on MDA-MB-468 breast, 80.2%.
As to `Cn1cc(-c2cc3nc(-c4cn(C)c5ncccc45)cc(N)n3n2)c2cc(Cl)ccc21`, the growth is -54.7% (active) in the experiment on SR leukemia; -13.9% (active) with RPMI-8226 leukemia; -41.4% (active) in the experiment on OVCAR-8 ovarian; 0.37% (active) with OVCAR-5 ovarian; -16.5% (active) in the experiment with OVCAR-4 ovarian; -67.7% (active) in the experiment with SK-OV-3 ovarian. Also, the growth was -82.7% (active) with IGROV1 ovarian; -75% (active) with OVCAR-3 ovarian; -29.7% (active) with HS 578T breast; -43.6% (active) with NCI/ADR-RES ovarian; -70.9% (active) in the experiment on T-47D breast; -94.6% (active) with BT-549 breast. For the same compound, the growth in the experiment with MDA-MB-435 melanoma was -81.1% (active); in the experiment with SW-620 colon it was -86.3% (active); in the experiment with HCT-116 colon it was -94.4% (active); in the experiment with HCC-2998 colon, -97.8% (active); in the experiment on KM12 colon it was -37.2% (active); in the experiment on MDA-MB-468 breast, -95.5% (active).
